{"source": "PubChem BioAssay AID430", "about": "(Sanford-Burnham Center for Chemical Genomics, 2006)", "note": "Among all 63,000 compounds or so, about 1,100 (1.7%) were called active. Only a selection was taken, and actives are over-represented in it overall. Measured potencies and affinities stand elsewhere. Unmarked numbers belong to inactive results. Rule as the data show it: active = cytotoxicity above about 50%; inactive = the rest."}
{"test": "cytotoxicity in HPDE-C7 cells, cell-based, fluorescence, HTS (AID 430);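 also: cells exposed to compound for 48 hours before viability readout; 0% = vehicle and 100% = reference cytotoxic drug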", "conditions": "HPDE-C7 pancreatic duct cells viability, at 10 µM, stronger effect = higher value"}
{"smiles": "COc1ccc(N2CC(O)=C(c3nc4ccccc4s3)C2=N)cc1", "cytotoxicity": "5.8%"}
{"smiles": "Cc1ccc(CCNC(=O)c2coc3nc4ccccc4nc23)cc1", "cytotoxicity": "27.6%"}
{"smiles": "CCOc1ccc2[nH]c3c(N4CCN(c5ccccn5)CC4)ncnc3c2c1", "cytotoxicity": "62.5% (active)"}
{"smiles": "N#CC1=C2SCC(O)(c3ccccc3)N2C(=O)CC1c1ccccc1", "note": "(stereo not given)", "cytotoxicity": "70% (active)"}
{"smiles": "COC(=O)c1ccccc1NC(=O)c1cnc2sccn2c1=O", "cytotoxicity": "2.7%"}
{"smiles": "CCOc1ccc(-c2nc(-c3ccccc3C)no2)cc1", "cytotoxicity": "2.4%"}
{"smiles": "O=C(Nc1ccc(N2CCCCC2)cc1)c1ccc(F)cc1", "cytotoxicity": "23.5%"}
{"smiles": "CC1Cc2nc(SCC(=O)N3CCc4ccccc43)n(C)c(=O)c2S1", "note": "(stereo not given)", "cytotoxicity": "-19.6%"}
{"smiles": "COC(=O)c1ccc(Oc2cc(C)nc(SC)n2)cc1", "cytotoxicity": "50.6% (active)"}
{"smiles": "Cc1onc(-c2ccccc2Cl)c1C(=O)N1CCN=C1SCc1cccnc1", "cytotoxicity": "-11.9%"}
{"smiles": "O=C(O)c1ccccc1-c1ccccc1C(=O)NCc1ccco1", "cytotoxicity": "0.7%"}
{"smiles": "O=C(Cc1ccc2c(c1)OCCO2)c1c(O)cc(O)cc1O", "cytotoxicity": "60.9% (active)"}
{"smiles": "CC(C)(C)NC(=O)CSc1nnc(C2CC2)n1Cc1ccccc1", "cytotoxicity": "-7.8%"}
{"smiles": "Cc1cc(=O)oc2cc(OCC(=O)N3CCc4ccccc4C3)ccc12", "cytotoxicity": "-25.1%"}
{"smiles": "CCCC(=O)Nc1ccc(Cl)c(NC(=O)c2ccco2)c1", "cytotoxicity": "-1.6%"}
{"smiles": "Cc1cc(C)c2[nH]c(=O)c(CN(Cc3ccco3)C(=O)C3CCCO3)cc2c1", "note": "(stereo not given)", "cytotoxicity": "-9.6%"}
{"smiles": "O=C(O)c1cc(-c2ccccc2)nc2ccccc12", "cytotoxicity": "-1.2%"}
{"smiles": "CCOC(=O)N1CCN(C(=O)C2CCC(C(=O)N3CCN(C(=O)OCC)CC3)CC2)CC1", "note": "(stereo not given)", "cytotoxicity": "-3.2%"}
{"smiles": "COC(=O)c1ccc(Sc2ccc(C)cc2)c(N)c1", "cytotoxicity": "9.4%"}
{"smiles": "O=C(O)C1C2C=CC3(CN(CC(O)COc4ccccc4)C(=O)C13)O2", "note": "(stereo not given)", "cytotoxicity": "-8.7%"}
{"smiles": "CCOC(=O)CC(=O)CSc1nc2c(cc1C#N)CCCCC2", "cytotoxicity": "-5.9%"}
{"smiles": "CCOC(=O)c1c(N)n[nH]c1-c1ccc(OC)cc1", "cytotoxicity": "2.4%"}
{"smiles": "COC(=O)c1cc(COC(=O)c2cccnc2SC)oc1C", "cytotoxicity": "-9.4%"}
{"smiles": "O=C(Nc1cc(C(F)(F)F)ccc1Cl)C1CCN(c2nnc(-n3cccc3)s2)CC1", "cytotoxicity": "-14.7%"}
{"smiles": "N[C@@H](Cc1ccc(O)c(I)c1)C(=O)O", "cytotoxicity": "-10.4%"}
{"smiles": "Cc1cc(C)c(C#N)c(SCC(=O)CC(=O)OC(C)C)n1", "cytotoxicity": "34.5%"}
{"smiles": "Cc1cc(NC(=O)c2cc(-c3cccnc3)nc3c(C)c(C)ccc23)no1", "cytotoxicity": "22.3%"}
{"smiles": "CC(C)NC(=O)CN(C)S(=O)(=O)c1ccc(F)cc1", "cytotoxicity": "1.5%"}
{"smiles": "COc1ccc(CN2CCN(C(=O)c3cc(OC)c(OC)c(OC)c3)CC2)cc1OC", "cytotoxicity": "-11.1%"}
{"smiles": "CCSC(SCC)[C@H](O)[C@@H](O)[C@H](O)[C@H](O)CO", "cytotoxicity": "11.2%"}
{"smiles": "O=C1CC(c2ccco2)CC(O)=C1C=NCCN1CCNCC1", "note": "(stereo not given)", "cytotoxicity": "-17.7%"}
{"smiles": "CCOC(=O)C1=C(C)NC(=O)NC1/C(C)=C/c1ccccc1", "note": "(stereo not given)", "cytotoxicity": "-16%"}
{"smiles": "Cn1c(Cl)cnc1C1CC(=O)c2cc(Cl)ccc2O1", "note": "(stereo not given)", "cytotoxicity": "69.6% (active)"}
{"smiles": "Cn1cccc1Cc1nnc(SCC(=O)NCC2CCCO2)n1-c1ccc(F)cc1", "note": "(stereo not given)", "cytotoxicity": "0.9%"}
{"smiles": "Cc1cccc(NC2=NC3(CCCCC3)N=C(N)N2)c1C", "cytotoxicity": "-3.7%"}
{"smiles": "O=C(c1ccco1)N1CCN(c2ncnc3c2cnn3-c2ccccc2)CC1", "cytotoxicity": "-6.3%"}
{"smiles": "O=C(CCc1nc2ccccc2[nH]1)Nc1ccc2c(c1)OCO2", "cytotoxicity": "5.9%"}
{"smiles": "COc1cccc(C2=CC(c3cccc(OC)c3OC(F)F)n3nnnc3N2)c1", "note": "(stereo not given)", "cytotoxicity": "-21.2%"}
{"smiles": "C/C(CC(O)c1ccc2ccccc2n1)=N/O", "note": "(stereo not given)", "cytotoxicity": "0.7%"}
{"smiles": "COn1cnnc1-c1ccccc1", "cytotoxicity": "-8.8%"}
{"smiles": "O=C(COC(=O)CSCC(=O)N1CCCCC1)NCc1ccc(F)cc1", "cytotoxicity": "-5.4%"}
{"smiles": "Cc1ccc(-n2nnc3c(=O)n(Cc4cccc(C)c4)cnc32)cc1", "cytotoxicity": "0.4%"}
{"smiles": "COc1cc(C(=O)N2CCN(c3cc(Cl)ccc3Cl)CC2)cc(OC)c1OC", "cytotoxicity": "64.3% (active)"}
{"smiles": "CCOC(=O)CS(=O)(=O)c1nc(-c2ccccc2)cc(C(F)(F)F)n1", "cytotoxicity": "27.1%"}
{"smiles": "CCCSC1=C(C#N)C(c2ccccc2C)CC(=O)N1", "note": "(stereo not given)", "cytotoxicity": "10.1%"}
{"smiles": "COc1ccc(Cc2nc(-c3ccc(NC(=O)c4cccnc4)cc3)no2)cc1", "cytotoxicity": "27.4%"}
{"smiles": "Nc1c(C(=O)NCCN2CCOCC2)c2nc3ccccc3nc2n1-c1ccc2c(c1)OCO2", "cytotoxicity": "1%"}
{"smiles": "O=c1c2ccccc2nc(SCc2nnc(-c3ccccc3Br)o2)n1Cc1ccco1", "cytotoxicity": "14.1%"}
{"smiles": "CC(=O)C1=C(C)NC(SCC(=O)c2ccc(Cl)cc2)=C(C#N)C1c1ccco1", "note": "(stereo not given)", "cytotoxicity": "57.9% (active)"}
{"smiles": "COc1ccccc1C(=O)Oc1cc(N)n(S(=O)(=O)c2ccc(C)cc2)n1", "cytotoxicity": "-1.2%"}
{"smiles": "COc1ccc(-n2nc(C(=O)NCc3ccco3)c3c4ccccc4n(C)c3c2=O)cc1Cl", "cytotoxicity": "2.9%"}
{"smiles": "CC(C)CCNc1nc2c(c(=O)n(Cc3cccc(F)c3)c(=O)n2C)n1C", "cytotoxicity": "35.2%"}
{"smiles": "Cc1oc(-c2cccc(Cl)c2)nc1CN1CCC(C(=O)N2CCN(c3ccccc3F)CC2)CC1", "cytotoxicity": "54.5% (active)"}
{"smiles": "O=C(O)c1cnn2c1NC(c1ccc(F)cc1)CC2C(F)(F)F", "note": "(stereo not given)", "cytotoxicity": "-9.5%"}
{"smiles": "Cc1cc(C(=O)CSc2nnc(NCc3ccccc3)s2)c(C)n1C", "cytotoxicity": "58% (active)"}
{"smiles": "O=C(c1nn2c(C(F)(F)F)cc(-c3ccco3)nc2c1Br)N1CCCc2ccccc21", "cytotoxicity": "51.8% (active)"}
{"smiles": "CCOc1ccc2c(c1)N(C(=O)CN1C(=O)CCC1=O)C(C)(C)C=C2C", "cytotoxicity": "-6.5%"}
{"smiles": "COC(=O)c1c(C)n(-c2ccccc2)c2ccc(O)cc12", "cytotoxicity": "11.1%"}
{"smiles": "COc1ccc(-c2nc(C#N)c(NCCCN3CCOCC3)o2)cc1", "cytotoxicity": "-6.6%"}
{"smiles": "CCn1cnc2c1c(=O)n(CC(=O)Nc1cc(C)on1)c(=O)n2Cc1ccccc1", "cytotoxicity": "0%"}
{"smiles": "COC(=O)c1sc(NC(=O)c2ccco2)nc1C", "cytotoxicity": "-3.5%"}
{"smiles": "Cc1nc(NC(=O)c2ccccc2)sc1-c1csc(N)n1", "cytotoxicity": "39.2%"}
{"smiles": "COc1ccc(NC(=O)CSc2nnc(CNC(=O)c3ccco3)o2)c(OC)c1", "cytotoxicity": "-0.9%"}
{"smiles": "Clc1ccc2nc(NC3=NCN(CCN4CCOCC4)CN3)nc(-c3ccccc3)c2c1", "cytotoxicity": "-2.9%"}
{"smiles": "O=C(O)CCC(=O)Nc1ccc(C(=O)OC2CCCCC2)cc1", "cytotoxicity": "-4.7%"}
{"smiles": "c1cn2c(NC3CCCC3)c(-c3ccc(N4CCOCC4)cc3)nc2cn1", "cytotoxicity": "2.8%"}
{"smiles": "CCOC(=O)CSC1=C(C#N)C(c2ccc3c(c2)OCO3)CC(=O)N1", "note": "(stereo not given)", "cytotoxicity": "43.8%"}
{"smiles": "COc1cc(C(=O)Nc2ccccn2)cc(OC)c1OC", "cytotoxicity": "5.4%"}
{"smiles": "CCC(=O)Nc1cc(NC(=O)CSc2ncc(-c3ccc(F)cc3)n2Cc2ccco2)ccc1C", "cytotoxicity": "3.8%"}
{"smiles": "COc1cc2c(C#N)c(N3CCCCC3)nc(N)c2c(N)n1", "cytotoxicity": "44.8%"}
